The values below come from the OligoGym collection.
Note: reference of the scale not given here.

In one test the target is FAM117A. Nature of the test: pooled miR-30 sensor sort-seq; sequence = guide strand. Conditions: shRNA.
Take TATACAAACTTCAAACAGCTGC: the sensor-assay potency score (higher = more potent) is -0.329.
In the case of TTTTCTAATCCATCCAGCCCTG, the sensor-assay potency score (higher = more potent) was -0.672.
TTCTTCAAACACACGCACTTTC gave a sensor-assay potency score (higher = more potent) of -0.795.
As for TACACACTGACTTTTCTGGGGC, the sensor-assay potency score (higher = more potent) is 0.0109.
Consider TTGTCATTGGTGCAGCAGGTGA, for which the sensor-assay potency score (higher = more potent) was -1.77.
Same read-out and setting: the result for AAATAGAGTCTCTACATCGATA reads -1.34.
Regarding TGTAGCTATGATTAGGTCGAGG, the sensor-assay potency score (higher = more potent) is -1.12.
With TCACCTTCTAGCTCTTGCCAGG, the sensor-assay potency score (higher = more potent) is -1.11.
In turn, TTAACATTCTTCAATTTTGTGT gave a sensor-assay potency score (higher = more potent) of -0.138.
Sequence AACTCGAACATTAACATTCTTC registered a sensor-assay potency score (higher = more potent) of -0.482.
For the sequence TTGAAATGGACTTTGTTCTTGT, the sensor-assay potency score (higher = more potent) amounted to 1.01.

The next test has as its target FAM127A. Described as above. The note with it: shRNA.
ATCTCGGCCAGAAAGCCCCGGT: the sensor-assay potency score (higher = more potent) is -0.915.
Still for that read-out and setting: the result for AAAGACTCGCTTCATCTCGGCC reads -1.07; that for TATCGCCGTCAAACGTCTCGGG, -0.476; that for TCGGTATCGCCGTCAAACGTCT, -1.19.
The sequence TCGGTCGGTATCGCCGTCAAAC gave a sensor-assay potency score (higher = more potent) of -1.87.
Turning to TCGCTGGAGAACGTGTTCTCGT, the sensor-assay potency score (higher = more potent) is -1.32.
In turn, TCGCCGTCAAACGTCTCGGGAA showed a sensor-assay potency score (higher = more potent) of -1.08.
Take TTCATCTCGGCCAGAAAGCCCC: the sensor-assay potency score (higher = more potent) is -0.891.
For the sequence TGTAGGAGCCCGTCTGCACGAT, the sensor-assay potency score (higher = more potent) is -1.04.
In turn, ATCGCCGTCAAACGTCTCGGGA displayed a sensor-assay potency score (higher = more potent) of -1.14.
Take ATTGAGGAGGGGGCTCTCCTTC: the sensor-assay potency score (higher = more potent) was -1.52.
